Test results: PubChem BioAssay (Tox21)
Results filed as inconclusive are left out. The source made the active and inactive calls. Unless noted, calls follow the shape of the full dose curve.

Tests used:
[1] = target: Peroxisome proliferator-activated receptor delta (Homo sapiens) (UniProt Q03181); experiment: qHTS assay to identify small molecule agonists of the peroxisome proliferator-activated receptor delta (PPARd) signaling pathway (AID 743212)
Procedure, shortened: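 GeneBLAzer PPARd UAS-bla HEK293H cells (beta-lactamase reporter under UAS control), plated and rested 5 h at 37 C, then exposed to compounds in DMSO at 37 C; LiveBLAzer B/G FRET substrate added, 2 h room temperature, fluorescence read.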

[2] = qHTS assay to identify small molecule antagonists of the peroxisome proliferator-activated receptor delta (PPARd) signaling pathway - cell viability counter screen (AID 743213; active = well fitted curve in the direction sought with a large enough effect in the repeat runs; an effect the other way counts as inactive or inconclusive; also: nearly all actives have a fitted effect of over 50% in size)
Procedure, shortened: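 HEK293H cells with the PPARd UAS-bla reporter, co-treated 17 h at 37 C with compounds and L165041 (300 nM final), were lysed with CellTiter-Glo. Luminescence indicated viable cell content.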

[3] = target: Bile acid receptor (Homo sapiens) (UniProt Q96RI1); experiment: qHTS assay to identify small molecule antagonists of the farnesoid-X-receptor (FXR) signaling pathway (AID 743217; active = well fitted inhibition curve with a large enough effect in the signal ratio in the repeat runs, not every such curve was filed as active; the % refers to the signal ratio)
Sequence of Bile acid receptor (Homo sapiens) (Q96RI1 whole entry, looked up): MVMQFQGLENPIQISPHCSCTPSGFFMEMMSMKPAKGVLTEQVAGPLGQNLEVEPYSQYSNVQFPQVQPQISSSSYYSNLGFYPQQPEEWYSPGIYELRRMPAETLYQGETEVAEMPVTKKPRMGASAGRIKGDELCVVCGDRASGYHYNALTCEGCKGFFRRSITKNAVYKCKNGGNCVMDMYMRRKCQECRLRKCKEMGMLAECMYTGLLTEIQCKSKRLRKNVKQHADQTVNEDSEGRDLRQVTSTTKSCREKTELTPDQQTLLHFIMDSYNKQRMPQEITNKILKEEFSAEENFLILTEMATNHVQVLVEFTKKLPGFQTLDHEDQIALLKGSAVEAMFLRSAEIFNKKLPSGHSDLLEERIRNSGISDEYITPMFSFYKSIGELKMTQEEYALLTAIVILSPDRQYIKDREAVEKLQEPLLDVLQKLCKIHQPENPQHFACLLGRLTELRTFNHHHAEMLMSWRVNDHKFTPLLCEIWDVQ
Procedure, shortened: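 FXR-UAS-bla HEK 293T cells (beta-lactamase reporter) given compound plus chenodeoxycholic acid (50 uM final), 16 h at 37C. LiveBLAzer B/G FRET substrate added for 2 h at room temperature; fluorescence read.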

[4] = target: Bile acid receptor (Homo sapiens) (UniProt Q96RI1); experiment: qHTS assay to identify small molecule agonists of the farnesoid-X-receptor (FXR) signaling pathway (AID 743220; active = well fitted activation curve with a large enough effect in the signal ratio in the repeat runs, not every such curve was filed as active; the % refers to the signal ratio)
Procedure, shortened: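 Beta-lactamase reporter under UAS control in GeneBLAzer FXR HEK 293T cells (5000/well) measured with LiveBLAzer FRET substrate after 2 h at room temperature. Compound exposure lasted 16 h at 37C.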

[5] = qHTS assay to identify small molecule antagonists of the farnesoid-X-receptor (FXR) signaling pathway - cell viability counter screen (AID 743221; active = well fitted cell-killing curve with a large enough effect in the repeat runs, not every such curve was filed as active; also: nearly all actives have a fitted effect of over 50% in size)
Procedure, shortened: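 Quantitative HTS of the Tox21 10K library run in parallel with the beta-lactamase reporter read. HEK 293T cells carrying a UAS-driven bla reporter got compound and 50 uM CDCA (final) for 16 h; ATP-based luminescence followed.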

[6] = qHTS assay to identify small molecule agonists of the vitamin D receptor (VDR) signaling pathway - cell viability counter screen (AID 743224; active = well fitted curve in the direction sought with a large enough effect in the repeat runs; an effect the other way counts as inactive or inconclusive; also: series mostly up to about 63 µM; nearly all actives have a fitted effect of over 50% in size)
Procedure, shortened: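 VDR-bla cells, 4 h after plating, exposed to compounds for 16 h at 37C; viability then read in the same wells as CellTiter-Glo luminescence after 30 min at room temperature, following the bla FRET read.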

[7] = qHTS assay to identify small molecule antagonists of the vitamin D receptor (VDR) signaling pathway - cell viability counter screen (AID 743225; active = well fitted curve in the direction sought with a large enough effect in the repeat runs; an effect the other way counts as inactive or inconclusive; also: nearly all actives have a fitted effect of over 50% in size)
Procedure, shortened: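 Cells (VDR-UAS-bla HEK 293T) are plated, rested 4 h at 37C, dosed with compound and 3 nM final 1-alpha,25-dihydroxy vitamin D3, and incubated 16 h. Viability is taken from CellTiter-Glo luminescence in the reporter wells.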

[8] = qHTS assay to identify small molecule agonists of the NFkB signaling pathway (AID 1159509; active = well fitted curve in the direction sought with a large enough effect in the signal ratio in the repeat runs, not every such curve was filed as active; the % refers to the signal ratio; also: series mostly up to about 61 µM)
Procedure, shortened: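 After overnight attachment, reporter cells received test compounds, DMSO or positive controls and were incubated 5 hr at 37 C. FRET substrate was then added for 1.5 hr at room temperature before dual-emission fluorescence reading.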

[9] = qHTS assay to identify small molecule agonists of the NFkB signaling pathway - cell viability counter screen (AID 1159515); also: series mostly up to about 61 µM; nearly all actives have a fitted effect of over 55% in size
Procedure, shortened: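 NFkB-bla ME-180 cells, 2,000/well, plated overnight at 37 C; compound added for 5 hr at 37 C. Viability read in the same wells as the bla reporter, by CellTiter-Glo luminescence after 30 min at room temperature.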

[10] = qHTS assay to identify small molecule agonists of the endoplasmic reticulum stress response signaling pathway (AID 1159516; active = well fitted activation curve with a large enough effect in the signal ratio in the repeat runs, not every such curve was filed as active; the % refers to the signal ratio)
Procedure, shortened: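 CellSensor ESRE-bla HeLa cells, 1,500 per well, plated overnight, then exposed to compounds for 5 hr at 37 C. Beta-lactamase reporter read with LiveBLAzer B/G FRET substrate after 2 hr at room temperature, 405 nm excitation, 460 and 530 nm emission.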

[11] = qHTS assay to identify small molecule agonists of the endoplasmic reticulum stress response signaling pathway - cell viability counter screen (AID 1159517)
Procedure, shortened: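 Luminescence readout: CellTiter-Glo, 30 min RT, same wells as the ESRE-bla reporter read. HeLa ESRE-bla, 1,500 cells/well, o/n 37 C; cpd 5 hr 37 C/5% CO2.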

[12] = target: Nuclear receptor ROR-gamma (Homo sapiens) (UniProt P51449); experiment: qHTS assay to identify small molecule antagonists of the retinoid-related orphan receptor gamma (ROR-gamma) signaling pathway (AID 1159521; active = well fitted curve in the direction sought with a large enough effect in the repeat runs; an effect the other way counts as inactive or inconclusive)
Procedure, shortened: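 RORγ antagonism is scored from reduced reporter luminescence in Tet-on CHO cells. Induction used 1 uM final doxycycline hyclate for 16 h at 37 C, following a 2 h compound exposure.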

[13] = qHTS assay to identify small molecule agonists of the AP-1 signaling pathway - cell viability counter screen (AID 1159525); also: nearly all actives have a fitted effect of over 55% in size
Procedure, shortened: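 ME-180 AP-1-bla, 2500 cells/well, Opti-MEM + 0.5% dialyzed FBS; overnight 37 °C; cpd 15-pt titration, 5 h 37 °C; CellTiter-Glo 30 min RT; luminescence read; normalised to TOAB and DMSO controls.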

[14] = qHTS assay to identify small molecule agonists of the AP-1 signaling pathway (AID 1159526)
[15] = target: Vitamin D3 receptor (Homo sapiens) (UniProt P11473); experiment: qHTS assay to identify small molecule agonists of the vitamin D receptor (VDR) signaling pathway (AID 743222)
Sequence of Vitamin D3 receptor (Homo sapiens) (P11473 whole entry, looked up): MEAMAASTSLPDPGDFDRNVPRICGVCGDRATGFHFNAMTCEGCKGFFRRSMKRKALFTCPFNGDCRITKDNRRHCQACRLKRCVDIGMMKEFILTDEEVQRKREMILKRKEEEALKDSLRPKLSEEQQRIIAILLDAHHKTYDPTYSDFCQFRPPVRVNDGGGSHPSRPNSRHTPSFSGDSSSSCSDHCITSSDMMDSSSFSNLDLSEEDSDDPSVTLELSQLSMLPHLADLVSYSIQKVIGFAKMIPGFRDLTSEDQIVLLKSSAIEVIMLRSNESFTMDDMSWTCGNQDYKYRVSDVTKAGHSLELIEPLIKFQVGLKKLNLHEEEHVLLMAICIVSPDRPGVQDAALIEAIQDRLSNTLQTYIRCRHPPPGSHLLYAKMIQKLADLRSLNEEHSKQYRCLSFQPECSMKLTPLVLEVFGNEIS
Procedure, shortened: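 VDR-bla cells plated 4 h at 37 C, then exposed to compounds for 16 h at 37 C. Beta-lactamase reporter activity measured by fluorescence after 2 h room-temperature loading with LiveBLAzer B/G FRET substrate.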

[16] = target: Vitamin D3 receptor (Homo sapiens) (UniProt P11473); experiment: qHTS assay to identify small molecule antagonists of the vitamin D receptor (VDR) signaling pathway (AID 743223; active = well fitted inhibition curve with a large enough effect in the signal ratio in the repeat runs, not every such curve was filed as active; the % refers to the signal ratio)
Procedure, shortened: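 Fluorescence from LiveBLAzer B/G FRET substrate, read after 2 h at room temperature, reflects beta-lactamase reporter activity in VDR-bla cells treated 16 h at 37C with compounds and agonist 1alpha,25-dihydroxyvitamin D3 (3 nM final).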

[17] = target: Peroxisome proliferator-activated receptor delta (Homo sapiens) (UniProt Q03181); experiment: qHTS assay to identify small molecule antagonists of the peroxisome proliferator-activated receptor delta (PPARd) signaling pathway (AID 743215; active = well fitted inhibition curve with a large enough effect in the signal ratio in the repeat runs, not every such curve was filed as active; the % refers to the signal ratio;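 also: cells stimulated with agonist L165041 at 300 nM final during compound exposure; series mostly up to about 62 µM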)
Procedure, shortened: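 PPARd-bla HEK293H cells (UAS-bla reporter) preincubated 5 h, then given compound plus 300 nM final L165041 agonist for 17 h at 37 C. Beta-lactamase activity read by LiveBLAzer B/G FRET substrate fluorescence after 2 h at room temperature.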

[18] = qHTS assay to identify small molecule antagonists of the retinoid-related orphan receptor gamma (ROR-gamma) signaling pathway - cell viability counter screen (AID 1159520; active = well fitted curve in the direction sought with a large enough effect in the repeat runs; an effect the other way counts as inactive or inconclusive; also: nearly all actives have a fitted effect of over 50% in size)
Procedure, shortened: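 Tet-on ROR gamma CHO cells (1,000/well) were plated 4 hr, given compounds in DMSO for 2 hr at 37 C, then induced with 1 uM final doxycycline for 16 hr. Viability was read as ATP by CellTiter-Glo luminescence after 30 min.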

[19] = target: Retinoic acid receptor RXR-alpha (Homo sapiens) (UniProt P19793); experiment: qHTS assay to identify small molecule agonists of the RXR signaling pathway (AID 1159527); also: nearly all actives have a fitted effect of over 35% in size
Sequence of Retinoic acid receptor RXR-alpha (Homo sapiens) (P19793 whole entry, looked up): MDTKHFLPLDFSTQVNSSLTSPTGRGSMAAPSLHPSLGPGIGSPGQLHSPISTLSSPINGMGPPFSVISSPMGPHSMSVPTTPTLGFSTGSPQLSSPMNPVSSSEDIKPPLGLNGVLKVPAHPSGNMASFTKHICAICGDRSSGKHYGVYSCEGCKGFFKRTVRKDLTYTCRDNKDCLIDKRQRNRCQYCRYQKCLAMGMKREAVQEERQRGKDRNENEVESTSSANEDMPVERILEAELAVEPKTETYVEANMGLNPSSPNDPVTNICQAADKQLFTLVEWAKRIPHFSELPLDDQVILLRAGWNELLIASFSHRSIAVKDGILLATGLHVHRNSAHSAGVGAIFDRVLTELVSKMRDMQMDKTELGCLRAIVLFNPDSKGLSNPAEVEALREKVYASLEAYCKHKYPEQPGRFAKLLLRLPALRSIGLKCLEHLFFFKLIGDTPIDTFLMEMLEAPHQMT
Procedure, shortened: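 qHTS of the Tox21 10K library in GeneBLAzer RXR-alpha HEK 293T cells carrying a beta-lactamase reporter […]; 16 hr treatment, 9-cis retinoic acid as agonist control, FRET read-out.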

[20] = qHTS assay to identify small molecule agonists of the farnesoid-X-receptor (FXR) signaling pathway - cell viability counter screen (AID 743218; active = well fitted curve in the direction sought with a large enough effect in the repeat runs; an effect the other way counts as inactive or inconclusive; also: nearly all actives have a fitted effect of over 45% in size)
Procedure, shortened: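 FXR-UAS-bla HEK 293T cells exposed to compounds for 16 h at 37C. Cytotoxicity read in the same wells by CellTiter-Glo luminescence after 30 min at room temperature, following the beta-lactamase FRET read.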

Measured: Potency

Sequence of Peroxisome proliferator-activated receptor delta (Homo sapiens) (Q03181 whole entry, looked up): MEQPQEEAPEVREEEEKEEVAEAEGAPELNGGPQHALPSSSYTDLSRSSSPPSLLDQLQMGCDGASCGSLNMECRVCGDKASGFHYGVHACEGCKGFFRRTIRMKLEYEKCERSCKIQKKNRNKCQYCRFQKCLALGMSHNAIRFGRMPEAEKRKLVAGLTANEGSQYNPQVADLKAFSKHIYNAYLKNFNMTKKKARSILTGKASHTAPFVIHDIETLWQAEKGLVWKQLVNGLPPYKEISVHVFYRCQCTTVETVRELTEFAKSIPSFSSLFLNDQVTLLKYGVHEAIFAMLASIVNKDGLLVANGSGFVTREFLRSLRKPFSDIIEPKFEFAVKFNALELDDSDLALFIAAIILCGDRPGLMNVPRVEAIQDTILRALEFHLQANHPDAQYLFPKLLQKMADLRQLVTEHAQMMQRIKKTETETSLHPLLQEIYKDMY

C[C@]1(O)CC[C@H]2[C@@H]3CCC4=CC(=O)CC[C@]4(C)[C@@]3(F)[C@@H](O)C[C@@]21C
inactive: [1] | [2] | [3] | [4] | [5] | [6] | [7] | [8] | [9] | [10] | [11] | [12] | [13] | [14]

CCCCOC(=O)[C@@H](C)Oc1ccc(Oc2ccc(C#N)cc2F)cc1
inactive: [2] | [5] | [15] | [16] | [6] | [7] | [8] | [9] | [10] | [11] | [12] | [13]

CN1CCC(N(Cc2ccccc2)c2ccccc2)CC1
inactive: [1] | [17] | [5] | [15] | [6] | [7] | [8] | [9] | [10] | [11] | [18] | [13] | [19]

Cc1nc(N)nc(N)n1
inactive: [1] | [17] | [20] | [5] | [15] | [16] | [6] | [7] | [8] | [9] | [10] | [11] | [13] | [14] | [19]

BrCCCCCCBr
inactive: [1] | [2] | [5] | [15] | [6] | [7] | [8] | [9] | [10] | [11] | [12] | [13]

O=C1CN2CCOC2(c2ccccc2Cl)c2cc(Cl)ccc2N1 (centres undefined)
inactive: [1] | [2] | [17] | [4] | [5] | [15] | [6] | [7] | [8] | [9] | [10] | [11] | [18] | [13] | [19]

CC(C)(C)NCC(O)c1cc(Cl)c(N)c(Cl)c1 (centres undefined)
inactive: [1] | [3] | [20] | [4] | [5] | [15] | [6] | [7] | [8] | [9] | [10] | [11] | [13] | [14] | [19]

CC1(C)COP(Oc2ccccc2)OC1
inactive: [1] | [2] | [17] | [3] | [20] | [4] | [5] | [15] | [16] | [6] | [7] | [8] | [9] | [10] | [11] | [12] | [13] | [14]
